RE007 growth inh: qHTS Assay for Inhibitors of the HIV-1 protein Vpr; 0.21% of 360,000 active; AID 651644, 2012; S. pombe RE007 Vpr strain, BacTiter-Glo ATP luminescence, 24 h; Potency, µM (titrated, usually from 92.2 µM), without a hit: at the highest dose activity change, negative = less growth, most hits filed as inhibitors; active means well fitted falling curve with a large enough effect; inconclusive means small, poorly fitted or top-dose-only effect; inactive means no such curve, though single readings can be large or run the other way; further: nearly all actives have a fitted effect of over 50% in size
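Fission yeast RE007 carrying one integrated HIV-1 vpr copy, seeded at OD 0.01 in PMG+AL medium with 23 nL pinned compound. Grown 24 h at 30 degrees; viability read by BacTiter-Glo luminescence after 5 min.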
Tb PYK inh: qHTS of Trypanosoma Brucei Inhibitors; pyruvate kinase (Trypanosoma brucei), Q57TT1; TbPYK enzyme, Kinase-Glo Plus ATP luminescence, 45 min; Potency, µM (titrated, usually from 76.8 µM), for the others: top-dose activity, negative = inhibition, usual class: inhibitors; 0.12% of 410,000 active; AID 624173, 2012; further: nearly all actives have a fitted effect of over 50% in size
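Luminescent Kinase-Glo Plus end-point after 45 min room-temperature reaction of T. brucei pyruvate kinase started with 130 uM ADP (final). Buffer TEA 50 mM pH 7.2 with KCl, MgCl2, BSA, Tween-20; titration-based qHTS with fitted concentration-effect curves.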
LmPK inhibitor: qHTS Assay for Inhibitors of Leishmania Mexicana Pyruvate Kinase (LmPK) | Q27686 | purified LmPK, Kinase-Glo ATP luminescence, 1 h | Potency, µM (series often up to 57.5 µM), for inactives: at the highest dose activity change, negative = inhibition, actives largely listed as inhibitors | 0.37% of 290,000 active | AID 1721, 2009
Target sequence (Q27686 whole entry, looked up): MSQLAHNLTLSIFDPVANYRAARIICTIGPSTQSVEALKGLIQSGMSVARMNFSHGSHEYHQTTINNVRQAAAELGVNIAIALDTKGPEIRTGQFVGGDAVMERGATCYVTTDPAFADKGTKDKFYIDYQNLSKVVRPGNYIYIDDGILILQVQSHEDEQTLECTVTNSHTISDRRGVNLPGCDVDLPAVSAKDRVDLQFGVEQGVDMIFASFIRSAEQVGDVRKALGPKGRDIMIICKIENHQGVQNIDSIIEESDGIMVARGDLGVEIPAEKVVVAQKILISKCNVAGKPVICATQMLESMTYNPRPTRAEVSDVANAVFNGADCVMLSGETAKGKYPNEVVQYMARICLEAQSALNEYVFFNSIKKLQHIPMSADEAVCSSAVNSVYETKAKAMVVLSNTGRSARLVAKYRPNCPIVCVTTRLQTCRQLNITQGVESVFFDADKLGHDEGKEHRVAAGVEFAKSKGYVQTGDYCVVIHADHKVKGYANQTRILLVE
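0.1 nM LmPK, 0.5 mM PEP, 0.1 mM ADP; 50 mM imidazole pH 7.2, 7 mM MgCl2, 50 mM KCl; 1 h RT. Kinase-Glo luminescence readout, normalized to no-enzyme (full inhibition) and uninhibited wells.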
Sm TGR inh: qHTS Assay for the Inhibitors of Schistosoma Mansoni Peroxiredoxins; Potency, µM (highest dose often 114 µM), for inactives: at the highest dose activity change, negative = inhibition, hits mostly inhibitors; AID 485364, 2010; Schistosoma mansoni thioredoxin glutathione reductase (TGR), Q962Y6; purified TGR, DTNB reduction, TNB absorbance 405 nm; 3% of 360,000 active; further: nearly all actives have a fitted effect of over 60% in size
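Kinetic colorimetric format: TGR-catalysed, NADPH-driven DTNB reduction monitored via TNB absorbance. Enzyme dispensed at 20 nM; compound exposure 15 min at room temperature before reaction start.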
AMA1 RON2 block: qHTS for Inhibitors of AMA1-RON; Towards Development of Antimalarial Drug Lead: Primary Screen; AlphaScreen AMA1-biotinylated RON2 peptide binding; Plasmodium falciparum AMA1 (3D7) - RON2 peptide interaction; Potency, µM (highest dose often 58.2 µM), without a hit: at the top dose activity change, negative = inhibition, actives largely listed as inhibitors; 0.2% of 360,000 active; AID 720542, 2013;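 further: 0% = vehicle wells and -100% = peptide control; nearly all actives have a fitted effect of over 45% in size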
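AMA1 (3D7) with his tag at 25 nM final met compounds first, then biotinylated RON2 peptide at 25 nM; detection used donor plus acceptor beads, 10 µg/mL apiece, read by AlphaScreen after 30 min at room temperature.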
Starred values were filed as active, the others as inactive; ? = inconclusive; . = no result given; [ ] = remark or other dose. Most compounds without a hit are left out; they make up all but 3.2% or so of the library. Unless noted, the call rests on the fitted dose curve; in most records, active means well fitted curve in the direction sought with a large enough effect; inconclusive means small, poorly fitted or top-dose-only effect, or another doubt; inactive means no such curve, though single readings can be large; an effect the other way counts as inactive or inconclusive. Unless noted, on the % scale 0 is the no-effect control and ±100 the full control effect; potency means the concentration at half of the fitted maximal effect.

SMILES | RE007 growth inh | Tb PYK inh | LmPK inhibitor | Sm TGR inh | AMA1 RON2 block
CCOc1cccc(CNc2ccc(O)cc2)c1OCc1ccc(Cl)cc1 | -8.1% | -30.2% | 0.4% | 31.6µM* | 35.1%
O=C(COC(=O)c1cc(-c2cccs2)nc2ccccc12)NCc1ccco1 | -18.6% | -2.3% | 9.7% | 39.8µM* | 14.2%
COc1cc2cc(/C=C/C(=O)c3ccco3)c(Cl)nc2cc1OC | -10.3% | ? | -0.2% | ? | -2.2%
CN1CCN(Cc2nc3ccccc3c(=O)n2CC#N)CC1 | -7.0% | -0.1% | -2.7% | 5.4% | -0.3%
Cc1cc(C)nc(N/N=C/C2=C(N3CCOCC3)C(=C/c3ccccc3)/CC2)n1 | . | -10.1% | 4.7% | ? | 43.0%
Cc1cc(C)c(C(=O)OCC(=O)NC(=O)c2ccccc2)c(C)c1 | 3.7% | 0.4% | . | -2.7% | 6.3%
CCCOC(=O)Nc1ccc([As](=O)(O)O)cc1NC(=O)OCCC | -20.1% | 3.9% | -3.3% | 12.6µM* | 8.3%
C/C=C/C(=O)OCC(=O)Nc1ccc(C)c(S(=O)(=O)N(C)C)c1 | -18.3% | -2.6% | -1.5% | 44.7µM* | -3.0%
O=C(O)CCc1ccc(-c2ccc(F)cc2)n1CC1CCCO1 (stereo not drawn) | -9.7% | -11.9% | 0.6% | ? | -7.7%
COCCN1C=C2C(=O)C(C)(OC(=O)C3CCCC3)C(=O)C(c3ccccc3)=C2C=C1CCCC(=O)OC (stereo not drawn) | -10.0% | 0.6% | -5.3%[11.5 µM] | 14.1µM* | -1.4%
O=C(NN1C(=O)/C(=C/c2cc([N+](=O)[O-])ccc2O)SC1=S)c1ccccc1O | . | . | . | 35.5µM* | .
Cc1ccc(S(=O)(=O)N(C(=O)c2ccncc2)c2ccc(OC(=O)c3ccncc3)c3ccccc23)c(C)c1 | -0.5% | -14.0% | -29.7% | 17.8µM* | -9.7%
O=C(CN1CCCC1)Nc1ccc([N+](=O)[O-])cc1 | -2.5% | -20.8% | -6.8% | 13.2% | 46.1%
Cc1ccc(SC[C@H](c2ccccc2)N2CCN(C)CCC2=O)cc1 | -11.5% | 4.2% | 0.6% | 39.8µM* | -12.8%
COc1ccc(-c2n[nH]c(=S)n2CC(C)C)cc1 | -3.9% | ? | 28.2µM* | 3.1% | 11.6%
Cc1nc(-c2ccccc2)sc1CCNS(=O)(=O)c1ccccc1 | . | -1.4% | . | -2.2% | .
COc1ccc2cc(/C=C/C(=O)c3ccco3)c(Cl)nc2c1 | . | . | 1.7% | 44.7µM* | .
CC(=O)Nc1ccc(-n2c(CCC(=O)O)ccc2-c2ccc(Br)cc2)cc1 | . | -6.4% | . | 35.5µM* | .
COc1ccc(Cn2c(N)c(C(=O)NCc3ccco3)c3nc4ccccc4nc32)cc1 | 20.2% | -3.7% | 3.6% | -35.7% | 18.8%
CN(C)C1=NC(=O)/C(=C/c2ccc(-c3ccc(S(N)(=O)=O)cc3)o2)S1 | . | . | -7.6% | 31.6µM* | .
O=C(Nc1cc(F)ccc1F)C1COc2ccccc2C1 (stereo not drawn) | . | 1.6% | . | 3.3% | .
O=C(NCc1ccccn1)Nc1ccccc1Cl | 13.6% | 4.8% | -6.4% | -16.4% | 26.8%
CCc1ccccc1NC(=O)Cc1c(C(=O)O)[nH]c2ccc(Cl)cc12 | . | 3.3% | . | 8.3% | .
CCC(=O)N1c2ccccc2C(N(C(C)=O)c2ccccc2)CC1C (stereo not drawn) | -1.4% | 0.8% | 1.9% | 10µM* | -3.4%
COc1ccc(CNC(=O)C(=O)NCC(c2cccs2)S(=O)(=O)c2cccs2)cc1 (stereo not drawn) | . | -2.2% | . | 28.2µM* | .
CCc1ccc(NC(=O)C(C)n2nnc3sc(-c4ccccc4)cc3c2=O)cc1 (stereo not drawn) | . | -13.4% | . | 2.8% | .
COc1ccc(C2CC(c3cccs3)=NN2C(=O)c2ccccc2)cc1OC (stereo not drawn) | 6.3% | 0.9% | -1.2% | 11.3% | 11.9%
Cc1ccc(C2C=C(c3ccccc3)Nc3ncnn32)cc1 (stereo not drawn) | 3.1% | -12.5% | . | . | 19.1%
COc1ccc(CCn2c(N)c(C(=O)NCc3ccco3)c3nc4ccccc4nc32)cc1 | 15.0% | -14.7% | -1.8% | 0.0% | 46.3%
